Source: PubChem BioAssay (National Center for Advancing Translational Sciences (NCATS))
D3 ag = qHTS of D3 Dopamine Receptor Agonist: qHTS. 410,000 tested, 0.58% active. D(3) dopamine receptor (Homo sapiens), P35462. max activation, %. D3R DiscoveRx beta-arrestin cells, luminescence, 90 min; in the data active means max activation above about 30%; further: 0% is about no effect
Target sequence (P35462 whole entry, looked up): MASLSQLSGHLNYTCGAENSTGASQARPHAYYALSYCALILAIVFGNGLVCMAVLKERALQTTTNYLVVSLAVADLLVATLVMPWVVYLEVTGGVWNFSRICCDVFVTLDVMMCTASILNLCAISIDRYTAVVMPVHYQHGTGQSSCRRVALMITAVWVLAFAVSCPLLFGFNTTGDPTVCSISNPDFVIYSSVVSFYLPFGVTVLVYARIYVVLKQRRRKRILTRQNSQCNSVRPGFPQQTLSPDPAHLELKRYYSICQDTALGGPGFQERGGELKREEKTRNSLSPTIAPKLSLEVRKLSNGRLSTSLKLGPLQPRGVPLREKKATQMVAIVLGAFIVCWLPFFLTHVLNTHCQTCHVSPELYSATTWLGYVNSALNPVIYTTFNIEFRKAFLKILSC
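Agonist mode: compounds and dopamine controls were applied to plated cells for 90 min at 37 degrees C after an overnight attachment at 1500 cells/well. Luminescent read-out followed 30 - 60 minutes at room temperature with DiscoveRx detection reagent.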
DRD3 antagonist = qHTS of D3 Dopamine Receptor Antagonist: qHTS; D3R cells, DiscoveRx beta-arrestin luminescence, antagonist mode; active compounds read low; max response, negative = inhibition, %; 360,000 tested, 2.5% active; AID 652054, 2013; in the data active means max response below about -50%; further: on the % scale 0 is the no-effect control and ±100 the full control effect
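Cells expressing the human receptor were seeded at 1500 cells/well, incubated overnight at 37 degrees C in 5% CO2, then exposed to library compounds with dopamine controls for 90 minutes at 37 degrees C before luminescent detection.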
D1 potentiator = Potentiators of Human D1 Dopamine Receptor: qHTS; D(1A) dopamine receptor (Homo sapiens), P21728; HEK293 TREx D1 cells, calcium flux, dopamine EC20 potentiation; potentiation, % at 10 µM; 360,000 tested, 0.036% active; in the data active means potentiation above about 30%; further: 0% is about no effect
D1 ag = Allosteric Agonists of the Human D1 Dopamine Receptor: qHTS; HEK293 T-REx D1 cells, calcium flux, agonist mode; activation, % at 2 µM; 360,000 tested, 1% active; AID 504660, 2011; in the data active means activation above about 30%; further: 0% is about no effect
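Inducible HEK293 T-REx D1 cells, force-coupled to calcium signalling, were plated at 4000 cells/well with tetracycline and held overnight at 30 C. After no-wash calcium dye loading, compound-evoked calcium rise over 180 s flagged agonists.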
D1 antag = Antagonist of Human D 1 Dopamine Receptor: qHTS; D(1A) dopamine receptor (Homo sapiens), P21728; HEK293 TREx D1 cells, calcium flux, dopamine EC80; active compounds read low; activity change, negative = inhibition, % at 10 µM; 360,000 tested, 3.2% active; AID 504652, 2011; in the data active means activity change below about -30%; further: on the % scale 0 is the no-effect control and ±100 the full control effect
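After overnight tetracycline induction at 30 C, force-coupled D1 HEK293 cells took up a no-wash calcium dye at room temperature. Compounds were added and monitored 180 s, and the response to EC80 dopamine was then recorded.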
* marks the source's active call; other numbers are inactive results; u = inconclusive; x = no result shown. In the library only some 6.1% were active in any assay of this set; here they are far more common.

SMILES	D3 ag	DRD3 antagonist	D1 potentiator	D1 ag	D1 antag
CCOc1ccc(C(=O)/C=C/c2cn(CC(O)CN3CCc4ccccc43)c3ccccc23)cc1 (centres undefined)	-6	x	-5	12	-20
c1ccc(-n2nnnc2CN2CCOCC2)cc1	0	1	4	3	3
COC(=O)c1sc(N2C(=O)c3oc4ccccc4c(=O)c3C2c2ccc(O)cc2)nc1C (centres undefined)	-4	x	-4	0	-2
O=C(COc1ccc(Cl)cc1)OCc1cc(=O)n2nc(C3CCCCC3)sc2n1	3	x	-9	4	-17
O=C(CSc1nnc(NC(=O)c2ccc(S(=O)(=O)N3CCOCC3)cc2)s1)Nc1ccccc1C(F)(F)F	4	-21	0	1	-12
O=C(CSC1=NCCN1)Nc1cccc(C(F)(F)F)c1	-11	-65*	-7	5	-15
Cc1cccc(OC(=O)c2cc(-c3ccc(Cl)cc3)on2)c1C	-8	x	0	6	-5
CC(COc1ccccc1)N1CCC(CO)(Cc2ccccc2)CC1 (centres undefined)	-9	-89*	-2	14	20
O=C(NCc1ccccc1)c1cc(C2CCCCN2S(=O)(=O)c2cccc3cccnc23)on1 (centres undefined)	0	27	x	x	x
O=C(COC(=O)/C=C/c1ccc(F)cc1)Nc1ccc2[nH]c(=O)[nH]c2c1	-1	13	-12	3	-13
CN(C)c1ccc(CNC(=O)CCCN2C(=O)c3cccnc3Oc3ccc(Cl)cc32)cc1	3	x	5	2	-16
O=C1CCCc2ccccc2N1Cc1ccc(Cl)cc1Cl	-6	0	-3	34*	61
O=C1CCC/C1=C/Nc1ccc(Cl)cc1	-2	-11	3	-2	14
Nc1ncnc(Sc2ncccn2)c1[N+](=O)[O-]	-20	-84*	-2	0	x
COc1ccccc1CCNC(=O)Cc1ccc(NC(=O)N2CCSc3ncccc32)cc1	1	x	-3	-1	-28
O=[S+]([O-])(c1ccc2c(c1)OCCO2)N1CCN([S+](=O)([O-])c2c(F)cc(F)cc2Br)CC1	x	x	0	1	-11
O=C(Nc1c(C(=O)c2ccc(F)cc2)oc2ccccc12)c1cc(-c2ccccc2)on1	-5	x	2	2	-4
CCS(=O)(=O)N1CCC(C(=O)NCC2CCCO2)CC1 (centres undefined)	-4	-18	0	2	-36*
Cc1ccsc1/C=N\NC(=O)c1cc(C(C)(C)C)[nH]n1	-16	-67*	-8	0	-39*
CCN(c1ccccc1)S(=O)(=O)c1ccc(C(=O)Nc2cccc(C)n2)cc1	0	7	-8	5	-35*
Cc1nn(C(=O)/C(C#N)=C/N(C)C)c(C)c1C	-10	-23	9	2	-9
O=C(C[C@@H]1C/C=C\C[C@@H](Cc2ccc(F)cc2)C(=O)OC[C@@H]2CCCN2C1=O)N[C@H](CO)Cc1ccccc1	-5	-1	x	x	x
N=C1/C(=C\c2coc3ccccc3c2=O)C(=O)N=C2SC=CN12	2	12	-6	342*	-13
CCC1([N+](=O)[O-])COC(c2ccc(OC)cc2)OC1 (centres undefined)	0	-16	x	x	x
Cc1ccc([N+](=O)[O-])cc1NC(=O)Nc1onc(C)c1C	1	-3	-18	10	-36*
SMILES	D3 ag	DRD3 antagonist	D1 potentiator	D1 ag	D1 antag
CC(C)(C)Nc1nc(Cl)nc(NC(C)(C)C)n1	-8	-19	-6	-1	-20
O=c1cc(CO)oc(C(Nc2ccccn2)c2ccccc2F)c1O (centres undefined)	-5	-51*	x	x	x
CCc1ccccc1NC(=O)COc1cccc(-n2cnnn2)c1	-15	-1	x	44*	-20
CC(C)(C)c1ccccc1OCCOCCNCc1ccccc1	21	-78*	-1	36*	-21
CC1CN(CCCCOc2ccc(Cl)c3ccccc23)CC(C)O1 (centres undefined)	-23	u	0	-1	0
CCN1CCN(Cc2c(O)ccc3oc(C)c(C(=O)Nc4cccc(C(F)(F)F)c4)c23)CC1	-21	x	0	50*	-23
CCc1ccc(N/C(SC)=C(/C#N)C(N)=O)cc1	-5	7	-5	-1	11
CCOc1ccc(S(=O)(=O)N2CCCC(C(=O)NCc3ccncc3)C2)cc1Cl (centres undefined)	-2	-4	-4	13	-31*
Cc1ccc(C(NC(=O)C2CCN(Cc3ccc(Oc4ccccc4)cc3)CC2)c2ccccn2)cc1 (centres undefined)	-12	-83*	x	x	x
CCOc1ccc(NC(=O)Nc2cc(C(C)C)c(O)cc2C)cc1	1	-10	-5	0	-47*
CCOC(=O)CN(C(=O)c1snc(C(N)=O)c1N)C(C(=O)NCCC(C)C)c1ccc(C)cc1 (centres undefined)	0	0	x	x	x
CCCN(CCC)CC(O)Cn1c2ccccc2c2ccccc21 (centres undefined)	-12	-10	-4	31*	1
COc1ccccc1CC(=O)N(CCC1=CCCCC1)c1c(N)n(Cc2ccccc2)c(=O)[nH]c1=O	-15	-83*	-1	24	-1
O=C(Nc1ccc(C(=O)O)cc1)Nc1cccc([N+](=O)[O-])c1	4	-20	-5	2	-3
Cn1ccc2cc(-c3ccc4ncnc(NCc5ccc6c(c5)OCO6)c4c3)ccc21	x	x	-6	1	-9
NC(=S)N/N=C/c1ccc(C23CC4CC(CC(C4)C2)C3)cc1	-28	-89*	21	1	40
CCN1C(=O)C(O)(CC(=O)c2c(C)coc2C)c2ccccc21 (centres undefined)	-2	-8	-1	0	-45*
CC1(c2ccc(OC(F)F)cc2)NC(=O)N(CC(=O)Nc2ccc(OC(F)F)cc2)C1=O (centres undefined)	-11	-15	-4	50*	-43*
CC(=O)Nc1c(C(=O)Nc2cccc(C)c2)nnn1-c1ccc(C)cc1	0	x	-1	11	-34*
Cc1snc(S(=O)(=O)/C(C#N)=N/Nc2ccc(C(F)(F)F)cc2)c1C#N	-2	-91*	-8	7	-20
CCCc1c(-c2ccc(Cl)cc2)ncn1Cc1cccc(-c2ccccc2)c1	7	23	x	x	x
O=C(NC(=S)N(Cc1ccccc1)Cc1ccccc1)c1ccccc1F	-2	-69*	-5	3	-18
CC(C)Cn1c2c(c(=O)[nH]c1=O)C(C(F)(F)F)(C(F)(F)F)N=C(CCC1CCCCC1)N2	13	3	8	31*	0
CCOc1cccc(NC(=O)c2ccc(S(=O)(=O)N(C)C)cc2)c1	-8	3	-12	4	-43*
Cc1ccc(NC(=O)CN(C)S(=O)(=O)c2cccc3nsnc23)cc1	8	3	6	1	-2
